Source: PubChem BioAssay
NALP3 yeast inh: blocks the NALP3 inflammasome reconstituted in yeast | AID 2825 | inhibition, % at 10 µM | Yeast reconstituted NLRP3/ASC/caspase-1, beta-gal luminescence, 24 h | 330,000 tested, 0.39% active;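 active = inhibition of 50% or more; inactive = inhibition below 50%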
NALP1 yeast inh: inhibitors of NALP1 inflammasome in yeast; S. cerevisiae NALP1/ASC/caspase-1 growth, X-gal OD620, 72 h; inhibition, % at 10 µM; 280,000 tested, 0.61% active; in the data active = inhibition mostly above about 24%, no sharp cut-off; inactive = mostly below about 32%
HDAC3 inhib: inhibitors of human histone deacetylase 3; recombinant HDAC3, fluorogenic peptide/trypsin coupled, fluorescence; inhibition, % at 8.3 µM; 320,000 tested, 0.15% active; AID 2718; in the data active = inhibition above about 26%, passing the limit was not always enough; inconclusive = no clear call, values can overlap the other calls
Target sequence (O15379 whole entry, looked up): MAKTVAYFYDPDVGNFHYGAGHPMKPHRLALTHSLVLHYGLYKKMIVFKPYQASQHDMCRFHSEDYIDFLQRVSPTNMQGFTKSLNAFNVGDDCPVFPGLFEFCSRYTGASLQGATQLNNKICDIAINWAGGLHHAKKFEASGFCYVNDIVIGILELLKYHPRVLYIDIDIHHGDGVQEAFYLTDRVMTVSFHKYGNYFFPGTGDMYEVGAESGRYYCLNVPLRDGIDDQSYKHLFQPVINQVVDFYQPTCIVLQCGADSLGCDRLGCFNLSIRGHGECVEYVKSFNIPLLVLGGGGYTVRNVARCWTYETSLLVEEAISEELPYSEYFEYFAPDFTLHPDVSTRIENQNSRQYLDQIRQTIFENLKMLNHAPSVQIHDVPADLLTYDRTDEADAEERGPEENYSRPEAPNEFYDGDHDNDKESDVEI
GASC-1 inh: human JMJD2C demethylase inhibition. inhibition, % at 2.35 µM. 330,000 tested, 0.069% active. GST-JMJD2C(1-420) H3K9me3 demethylation, DELFIA europium;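 active = more than half of a compound's replicate wells show inhibition beyond 50%, single wells judged on their own value; inconclusive = some, but no more than half, of replicates pass 50% inhibition; inactive = no replicate passes 50% inhibition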;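 note: signal counts dimethyl H3K9 product captured on neutravidin plate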
Efflux pump inh: inhibitors of Candida antifungal efflux pumps expressed in yeast | S. cerevisiae Candida pump triplex, Nile Red efflux | inhibition, % at 10 µM | 330,000 tested, 0.44% active | AID 485275;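 active = plate passing quality check with inhibition over a set limit, or well fluorescence over plate mean plus 4 SD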;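 note: Nile Red retained in pooled yeast measured as flow cytometry median fluorescence; higher means more Nile Red kept so more efflux inhibition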
PolyA inh: blocks polyadenylation in yeast reporter cells | S. cerevisiae SKY197-pL101 polyadenylation reporter, beta-gal luminescence; efflux-impaired pdr1/pdr3 knockout yeast; score 100 = 6 SD above DMSO | activity score, % at 12 µM | 300,000 tested, 0.02% active | AID 1875;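 active = lowest replicate activity score at least 50, where 100 means six control SD above control mean; inconclusive = lowest score under 50 but half or more replicates reach 50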;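 note: yeast exposed to compound for 9 h at 30 °C; higher score means more reporter readthrough which indicates perturbed polyadenylation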
Of the large screens only hits and unclear results are named; the others gave an inactive call. Hits are enriched below; roughly 1.5% of the tested compounds scored in any of these assays.

CCc1noc(C)c1C(=O)N1CCC(CCC(=O)Nc2cccc(OC)c2)CC1	none
COc1ccccc1CN1CCN(Cc2nc(-c3cccs3)no2)CC1	NALP1 yeast inh 22.5, PolyA inh inconclusive
Cc1ccc(C2(C(F)(F)F)N=C3Sc4cc(C)ccc4N3C(=O)N2)cc1 (centres undefined)	NALP1 yeast inh 36.2, PolyA inh inconclusive
CCCCCCCCCCCC(=O)N/N=C/c1ccco1	PolyA inh 81.8
O=C(Cn1nc(-c2ccc(Cl)cc2)ccc1=O)NCC1COCCO1 (centres undefined)	GASC-1 inh 71.4
CCC(CC(C)(C)O)C(=O)NNC(=S)Nc1ccccc1 (centres undefined)	NALP1 yeast inh 33
Cc1cc(C)cc(N2C(=O)CSC2c2ccccn2)c1 (centres undefined)	none
Oc1ccc(O)c(/C(=N/Nc2ccccc2)c2ccccc2)c1	NALP1 yeast inh 41.6
O=[N+]([O-])c1ccc(-c2ccc(/C=N/Nc3nc(NCc4ccccc4)nc(N4CCOCC4)n3)o2)cc1	none
O=C(NCCCN1CCOCC1)c1ccc(CS(=O)(=O)Cc2ccccc2Cl)o1	NALP1 yeast inh 29
Cc1ccc(NC(=O)COC(=O)CC2SC(N3CCCC3)=NC2=O)cc1 (centres undefined)	none (no result: NALP1 yeast inh, PolyA inh)
O=C(Nc1ccccc1O)c1cccc(S(=O)(=O)N2CCOCC2)c1	NALP1 yeast inh 29
Cc1cc(C(=O)N/N=C/c2ccc(N(C)C)o2)cs1	NALP1 yeast inh 31
CN(C)CCN(C(=O)/C=C/c1cccs1)c1nc2ccc(F)cc2s1	NALP1 yeast inh 53.9, GASC-1 inh 50.3 (no result: HDAC3 inhib)
CCC(C)NC(=O)Cn1cnc2sc(C)c(S(=O)(=O)N3CCCCC3)c2c1=O (centres undefined)	none
Cc1cc(OCCCC(=O)N2CCCCC2)cc(C)c1Cl	NALP1 yeast inh 21
Cc1cccc(NC(=O)C2CC(=O)n3cnnc3S2)c1 (centres undefined)	NALP1 yeast inh 40.4
COC(=O)c1c(C)oc(C)c(C(=O)OC)c1=O	NALP1 yeast inh 22
CCc1cccc2sc(N3CCN(C(=O)c4ccc([N+](=O)[O-])o4)CC3)nc12	none (no result: NALP1 yeast inh)
Cn1c(=O)c(=O)n(C)c2cc(S(=O)(=O)N3CCCC3C(=O)NCc3cccnc3)ccc21 (centres undefined)	PolyA inh inconclusive
COc1cc(/C=N/NC(=O)C2CC(=O)N(c3ccc(C)cc3)C2)cc(OC)c1OC (centres undefined)	none
O=C1CC(N2CCCCCC2)C(=O)N1c1ccc(F)cc1 (centres undefined)	NALP1 yeast inh 37
CCOc1ccc(C(Nc2cccnc2)c2cc(Cl)c3cccnc3c2O)cc1 (centres undefined)	NALP1 yeast inh 44.4 (no result: PolyA inh)
COc1c(C)cc(S(=O)(=O)NCc2ccco2)c(C)c1C	none
CCN(CC(=O)Nc1ccc(C)c(F)c1)CC(=O)NC(C)(C)C	none
O=C(CCN1CCN(Cc2ccccc2)CC1)NNC(=O)Nc1cccc(Cl)c1	none
COC(=O)c1cccc(-n2sc3ccccc3c2=O)c1	HDAC3 inhib 67 (no result: NALP1 yeast inh, PolyA inh)
O=C(COC(=O)C1CCN(S(=O)(=O)c2cccs2)CC1)NCc1ccc(F)cc1	none (no result: HDAC3 inhib)
Cn1c(N)c(C(C[N+](=O)[O-])c2c(F)cccc2Cl)c(=O)n(C)c1=O (centres undefined)	NALP1 yeast inh 44
CCOc1ccc(CCNC(=O)CN2C(=O)CCSc3ccccc32)cc1OCC	PolyA inh 67
O=C(CSc1nc2ccccc2o1)Nc1ccc(N2CCOCC2)cc1	NALP1 yeast inh 28
CCc1ccc(S(=O)(=O)NCc2cn3ccccc3n2)s1	NALP1 yeast inh 37.9
Cc1nc(C2CCC3C4CCC5=CC(=O)CC[C@]5(C)C4CC[C@]23C)cs1 (some centres undefined)	Efflux pump inh 2.0
COc1cc(OC)cc(C(=O)NCCS(=O)(=O)N2CCN(Cc3ccccc3)CC2)c1	none (no result: NALP1 yeast inh)
COc1ccccc1CCNC(=O)C(=O)NCC1OCCN1S(=O)(=O)c1ccc(Br)cc1 (centres undefined)	none
CC(C)c1c(C(=O)N/N=C/c2ccsc2)nnn1-c1nonc1N	none
C[C@@H]1C(=O)N(c2ccccc2)[C@@H]1c1ccncc1	none (no result: NALP3 yeast inh, NALP1 yeast inh, HDAC3 inhib, GASC-1 inh, PolyA inh)
O=C(CNC1CCCC1)Nc1ccc(N2CCCCCC2)cc1	NALP1 yeast inh 29.7
COc1ccc(CNC(=S)Nc2ccc(S(N)(=O)=O)cc2)cc1	none
CCCCC(CC(O)COCC(C)C)C(=O)NNC(=S)Nc1ccccc1 (centres undefined)	none
